The source of these data is PubChem BioAssay (Tox21).

Records with an inconclusive call do not appear. Activity calls are given as the source filed them. The call rests on the fitted dose curve; in most records, active means well fitted activation curve with a large enough effect in the signal ratio in the repeat runs (not every such curve was filed as active); inconclusive means weak or mixed curves; inactive means flat fitted curve, though single readings scatter; the % refers to the signal ratio.
On the % scale 0 is the no-effect control and ±100 the full control effect.

The assay can be described thus: qHTS assay to identify small molecule agonists of the TGF-beta/Smad signaling pathway (AID 1346859). The settings on record: SBE-bla HEK293T, TGF-beta/Smad beta-lactamase reporter, 5 h; series mostly up to 76.8 µM; activation: at the top concentration. The source says:
U.S. Tox21 Program National Center for Advancing Translational Sciences [NCATS] NIH Chemical Genomics Center [NCGC] U.S. Environmental Protection Agency [EPA] National Institutes of Environmental Health Sciences [NIEHS] National Toxicology Program [NTP] U.S. Food and Drug Administration [FDA] Tox21 Assay Overview: Transforming growth factor beta (TGF-beta) superfamily consists of a large number of structurally related dimeric proteins that act as hormones or local mediators in regulating a wide range of biological functions. This superfamily includes TGF-betas themselves, the bone morphogenetic proteins (BMPs) and the activins. These ligands induce oligomerization of serine/threonine receptor kinases and phosphorylate the cytoplasmic signaling molecules of Smad protein family. CellSensor SBE-bla HEK 293T cell line (Life Technologies, Carlsbad, CA), responsive to TGF-beta was used to screen Tox21 10K compound library for identification of agonists/antagonists of the Smad signaling pathway. This cell line contains a beta-lactamase reporter gene under control of the Smad binding element (SBE) stably integrated into HEK 293T cells.
Tox21 Assay Protocol Summary: SBE-bla HEK 293T cells were dispensed at 4,000/well in 6 uL of assay medium into black wall/clear-bottom 1536-well plates using a Multidrop Combi (ThermoFisher Scientific, Waltham, MA) dispenser. After the assay plates were incubated at 37 C and 5% CO2 for an overnight, 23 nL of compounds dissolved in DMSO, positive controls or DMSO only was transferred to the assay plate by a Pintool station (Kalypsys, San Diego, CA). The assay plates were incubated at 37 C and 5% CO2 for 5 hr. One uL of LiveBLAzer B/G FRET substrate (Life Technologies) was added using a Flying Reagent Dispenser (Aurora Discovery, San Diego, CA) and the plates were incubated at room temperature for 2 hr. Fluorescence intensity (405 nm excitation, 460 nm and 530 nm emissions) was measured using an Envision plate reader (PerkinElmer, Shelton, CT).
For orientation: In qHTS, concentration-response curves come from the screen itself.
Regarding `CCOP(=O)(OCC)Oc1cc(C)nc(C(C)C)n1`, the “activation” value is 13.9% (inactive).

Take `CC(C)N(C(=O)CCl)c1ccccc1`: the call was inactive.

For the compound `CC(C)(C)c1ccc(OP(=O)(Oc2ccccc2)Oc2ccccc2)cc1`, the “activation” value is -4.99% (inactive).

As to `Cc1ccccc1OP(=O)(Oc1ccccc1C)Oc1ccccc1C`, the “activation” value was -8.69% (inactive).

In the case of `Fc1ccc(C(OCCN2CCN(CCCc3ccccc3)CC2)c2ccc(F)cc2)cc1`, the “activation” value is -8.07% [at 35.3 µM] (inactive).

Regarding `[O-][Cl+3]([O-])([O-])O`, the “activation” value is 0.46% (inactive).

`Nc1ccc(N=Nc2ccccc2)cc1`: the “activation” value is -9.2% (inactive).

For `C[C@]12Cc3cn[nH]c3C[C@@H]1CC[C@@H]1[C@@H]2CC[C@@]2(C)[C@H]1CC[C@]2(C)O`, the “activation” value was -7.54% [at 35.3 µM] (inactive).

In the case of `O=C(Cl)c1ccccc1F`, the “activation” value was -2.26% (inactive).

In the case of `N#Cc1c[nH]cc1-c1cccc2c1OC(F)(F)O2`, the “activation” value is -3.08% (inactive).

Turning to `COc1c2c(cc3c1OCO3)CCN(C)C2`, the “activation” value was -0.106% [at 35.3 µM] (inactive).

`CCCCC(CC)COC(=O)OOC(C)(C)C` (stereo not given): the “activation” value was 3.86% (inactive).

With `Clc1ccc(C2(Cn3cncn3)OCCO2)c(Cl)c1`, the “activation” value was -1.03% (inactive).

For the compound `CC(Cc1ccc(OCC(=O)O)cc1)NCC(O)c1csc(C(F)(F)F)n1` (stereo not given), the “activation” value is 0.17% (inactive).

With `Brc1ccc(Oc2ccc(Br)cc2Br)c(Br)c1`, the “activation” value was -3.9% (inactive).

Take `BrCC(Br)(Br)Br`: the “activation” value is 0.24% (inactive).

With `O=C(O)CCCCCCNC1c2ccccc2CCc2ccccc21`, the “activation” value was 1.1% [at 35.3 µM] (inactive).

Regarding `CCN(CC)C(=S)S`, the call was inactive.

As to `O=c1c2ccccc2c(=O)c2c1cc(Cl)c1[nH]c3c([nH]c12)c(Cl)cc1c(=O)c2ccccc2c(=O)c13`, the “activation” value is -0.2% (inactive).

For the compound `C[C@H]1[C@H](c2ccc(Cl)cc2)SC(=O)N1C(=O)NC1CCCCC1`, the “activation” value is -2.68% (inactive).

Regarding `CSC(=O)c1c(C(F)F)nc(C(F)(F)F)c(C(=O)SC)c1CC(C)C`, the “activation” value was 0.675% (inactive).

As to `COc1nc(C)nc(NC(=O)NS(=O)(=O)c2ccccc2Cl)n1`, the “activation” value was -0.175% (inactive).

On to `CN/C(=N\[N+](=O)[O-])NCc1cnc(Cl)s1`, for which the “activation” value was -1.81% (inactive).

On to `CCN(CC)C(=O)N[C@@H]1C=C2c3cccc4[nH]cc(c34)C[C@@H]2N(C)C1`, for which the “activation” value is 4.18% [at 35.3 µM] (inactive).

As to `Nc1cc(Cl)ccc1Cl`, the “activation” value is 3.03% (inactive).

For the compound `CCCCC/C=C\C/C=C\C/C=C\C/C=C\CCCC(=O)NCC(=O)O`, the “activation” value was 0.0389% [at 35.3 µM] (inactive).

Take `Oc1ccc2[nH]cc(CCCCN3CC=C(c4ccccc4)CC3)c2c1`: the “activation” value was -8.09% [at 35.3 µM] (inactive).

Turning to `COc1ccc2c(c1OC)C(=O)O[C@@H]2[C@H]1c2cc3c(cc2CCN1C)OCO3`, the “activation” value was 2.65% (inactive).

Consider `CCOP(=S)(OCC)SC(CCl)N1C(=O)c2ccccc2C1=O` (stereo not given), for which the “activation” value was -5.32% (inactive).

For `CCCCc1ccccc1`, the “activation” value was -1.84% (inactive).

In the case of `CCCCN(CCCC)C(=S)[S-].CCCCN(CCCC)C(=S)[S-].[Ni+2]`, the “activation” value is 2.84% [at 35.3 µM] (inactive).

For the compound `CNC(=O)CSP(=O)(OC)OC`, the “activation” value was 3.65% (inactive).

For `COC(=O)N(OC)c1ccccc1COc1ccn(-c2ccc(Cl)cc2)n1`, the “activation” value was 6.89% (inactive).

With `O=C(CCCCl)c1ccc(F)cc1`, the “activation” value is 3.13% [at 35.3 µM] (inactive).

For `CCC(C)Br` (stereo not given), the “activation” value was -6.14% (inactive).

`Cc1c([N+](=O)[O-])cc2c(c1[N+](=O)[O-])C(C)(C)CC2(C)C`: the “activation” value is -1.81% (inactive).

For the compound `CC1(C)[C@H](/C=C2\CCSC2=O)[C@@H]1C(=O)OCc1coc(Cc2ccccc2)c1`, the “activation” value was 0.83% (inactive).

Regarding `S=C=Nc1ccccc1`, the “activation” value was 3.99% (inactive).

`CCn1cc[n+](C)c1` (tested in a mixture with another compound): the “activation” value is 1.12% (inactive).

For `CC(C)N(C(=O)SC/C(Cl)=C/Cl)C(C)C`, the “activation” value was 1.38% (inactive).
